# aSyn 5UTR act: Activators via SNCA 5'UTR binding, MLPCN; alpha-synuclein 5'UTR reporter, activators screen; activity score, % (tested at 7.5 µM), hits read low; actives 7.1% (n = 300,000); AID 1814; in the data active = activity score below about -60%
# * marks the source's active call; other numbers are inactive results. Only a sample is shown.
SMILES,aSyn 5UTR act
Cc1nn(-c2ccc(Cl)c(Cl)c2)c(=O)c2ccccc12,-64*
Cc1ccc(NC(=O)Nc2cc(C)on2)cc1,-143*
COc1ccc(C/C(C)=N/NC(=S)Nc2ccccc2)cc1,-124*
COc1ccc(/C=C/C(=O)NC(=S)N2CCN(c3ccccn3)CC2)cc1,-122*
Cc1ccc2nc(-c3ccc(NC(=O)CN4C(=O)NC(C)(c5ccc(OC(F)F)cc5)C4=O)cc3)sc2c1 (stereo unspecified),-136*
COc1ccc(NC(=S)NC(=O)/C=C/c2ccco2)cc1,-91*
O=C(CSc1nccn1-c1ccc(F)cc1)Nc1ccc2c(c1)OCO2,-65*
COc1ccccc1CNc1ccc2c(c1)CCC2,-82*
CS(=O)(=O)Nc1ccc(C(=O)Nc2ccc3c(c2)OCCO3)cc1,-169*
CCCNC(=O)OCCC12CC3CC(CC(C3)C1)C2,-92*
CC(C)(C)c1ccc(NC(=O)c2ccc(=O)[nH]n2)cc1,-102*
O=C(Nc1ccccn1)c1csc2c1CCCC2,-163*
Cn1cnc2cc(NCc3ccc(Cl)cc3)ccc21,-101*
CCCCCCn1cnc2c(oc3nc4c(cc32)CCCC4)c1=O,-108*
O=c1c(-c2ccc(O)cc2)coc2cc(OC3OC(CO)C(O)C(O)C3O)ccc12 (stereo unspecified),-82*
COc1ccc(C(=O)Nc2ccc(NC(=O)c3ccccc3OC)nc2)cc1,-96*
CCOc1ccc(/C=N/N(C)c2ccccc2)cc1OC,-250*
Cc1ccc2[nH]c(-c3cccc(F)c3)cc(=O)c2c1,81
CC(C)c1ccc(C2CC(c3ccc(Br)cc3)=NN2C(N)=S)cc1 (stereo unspecified),-97*
O=C(COc1ccccc1Cl)c1ccc2c(c1)CCCC2,-201*
Cc1cc(NC(=O)/C=C/c2ccc(Br)cc2)no1,-74*
Cc1nn(-c2nc3ccccc3s2)c(N)c1Sc1ccc(F)cc1,-212*
CC(C)c1ccc2oc(-c3cc(N)ccc3O)nc2c1,-95*
O=CC1=C(c2ccccc2)Oc2ccccc2O1,-62*
O=C(Nc1cccc(-c2nc3cc(Cl)ccc3o2)c1)C1CCCO1 (stereo unspecified),-72*
SMILES,aSyn 5UTR act
c1ccc(Cc2nc(-c3ccccn3)no2)cc1,-98*
CSc1nnc(NC(=O)CCc2ccccc2)s1,-65*
O=c1c(-c2nc3ccccc3s2)cccn1Cc1ccccc1,-87*
CCOc1ccc(-c2nc3ccccc3c(=O)o2)cc1,-63*
Cc1cccc(OCC(=O)O/N=C(\N)c2ccccn2)c1C,-172*
CC(C)(C)C(=O)Nc1sc2c(c1C#N)CCCCC2,-78*
O=[N+]([O-])c1ccccc1/C=N/Nc1nccnc1Cl,-184*
CC(C)NC(=S)N/N=C/c1c[nH]c2ccccc12,-124*
COc1ccc(-n2ncc3c(NCc4ccccn4)ncnc32)cc1,-128*
COc1ccc(C(=O)CNc2ccc3ccccc3c2)cc1,-70*
COc1ccccc1/C=N/N(C(C)=O)c1nc(-c2ccc(F)cc2)cs1,-121*
COCCNC(=O)/C(C#N)=C/c1ccc(OCc2ccc(F)cc2)cc1,-73*
CN1CCc2c(sc(/N=C/c3cc(Cl)ccc3O)c2C#N)C1,-157*
CCN(CC)Cc1c(NC(=O)c2ccccc2)sc(C)c1C,-87*
Cc1ccccc1Cn1nnc(C(=O)Nc2ccc3c(c2)OCCO3)c1N,-109*
O=C(NCc1ccco1)c1ccc(Oc2ccccc2)cc1,-87*
Cc1ccc(N2CCN(c3ccc(NCc4nc5ccccc5n4C)cc3)CC2)cc1,-89*
CCCCC[n+]1ccn(C2=C([O-])c3ccccc3C(=O)/C2=N\S(=O)(=O)c2ccc(Cl)cc2)c1,48
COc1cc2c(cc1OC)C(c1ccc(Br)cc1)NCC2 (stereo unspecified),63
Cc1nc2ccccc2c(=O)n1/N=C1\C(=O)N(C)c2ccccc21,-83*
CCOC(=O)c1cnc(-n2nc(C)cc2C)nc1NNc1nc(-c2ccccc2)cc(-c2ccccc2)n1,82
C=CCN=C1NN=C(c2cc(C)n(CCOC)c2C)CS1,86
N#C/C(=C(/O)CN1CCCC1)c1nc(-c2ccccc2)cs1,-115*
c1csc(C2=NNC(=NC3CCCCC3)SC2)c1,-165*
S=C(Nc1ccc2nsnc2c1)N1CCCCCC1,-148*
SMILES,aSyn 5UTR act
Cc1c(Cl)cccc1NC(=O)c1cccc(OC(F)F)c1,-76*
Cc1c(-c2nc(N)nc(Nc3ccccc3)n2)oc2ccccc12,-134*
CCCCN1C(=O)/C(=C/C=C2\SCCN2C)SC1=S,-121*
c1ccc(-c2ccc(-n3ccnc3)cc2)cc1,-81*
CCC(C)n1ncn(-c2ccc(N3CCN(c4ccc(O)cc4)CC3)cc2)c1=O (stereo unspecified),73
CSc1ccccc1C(=O)Nc1ncc(C)s1,-63*
Fc1ccccc1NC(=S)N1CCC(c2ccccc2)C1 (stereo unspecified),-111*
Cc1ccc2nc(-c3ccc(SCC(=O)Nc4nnc(C)s4)nc3)[nH]c2c1,-94*
Cc1ccc(NC(=O)c2oc3ccccc3c2NC(=O)C2CCCO2)cc1C (stereo unspecified),-169*
O=C(c1ccc2oc(CCCc3ccccc3)nc2c1)N1CCCC(CCCO)C1 (stereo unspecified),-65*
CCOc1ccc(N(CC(=O)Nc2cc(C)cc(C)c2)S(C)(=O)=O)cc1,-88*
S=c1nc(-c2ccccc2)[nH]n1-c1ccccc1,-143*
Cc1cc(C(=O)CSc2nc3ccccc3c(=O)[nH]2)c(C)n1CC1CCCO1 (stereo unspecified),-115*
COCCN(Cc1ccccc1)C(=S)Nc1ccc(Cl)cc1,59
Clc1ccc(OCc2nc(-c3ccncc3)no2)cc1,-126*
Cc1cc2nc(-c3ccc(SCC(=O)N4CCN(C(=O)c5ccco5)CC4)nc3)[nH]c2cc1C,-88*
CCC(=O)Nc1cccc(-n2nnnc2SCC(=O)c2ccc(C)c(C)c2)c1,-84*
O=C(COc1ccccc1)N1CCc2ccccc21,-167*
COc1ccc(-c2nnc(SC(C)C(=O)Nc3ccc4c(c3)OCCO4)o2)cc1 (stereo unspecified),-101*
COc1cccc(C(=O)Nc2ccc(Cl)c(C(F)(F)F)c2)c1,-108*
Cc1nnc(NC(=O)c2csc3c2CCCC3)s1,-99*
COC(=O)c1c(C)[nH]c(C(=O)/C=C/c2ccccc2)c1C,-107*
N/C(=N\OC(=O)c1ccc(F)cc1)c1ccc(Br)cc1,-143*
O=C(Nc1nc(-c2ccccc2)cs1)c1ccco1,-98*
Fc1ccc(CSc2nnc(-c3ccco3)o2)cc1,-117*
SMILES,aSyn 5UTR act
Oc1ccc(CNc2ccc(F)cc2)c2cccnc12,76
Cc1ccc(OCCCCCCN2CCNCC2)cc1,-64*
Cc1ccc(CNC(=O)Cc2ccc(-c3ccccc3)cc2)cc1,73
Clc1ccc(-c2csc(Nc3ccccc3)[n+]2Cc2ccco2)c(Cl)c1,-269*
Clc1ccc(-c2nsc(N3CCOCC3)n2)c(Cl)c1,-126*
O=C(OCCC1Oc2cccnc2NC1=O)c1ccc([N+](=O)[O-])cc1 (stereo unspecified),34
Cc1ccnc(N/N=C/c2ccccc2)n1,-90*
O=C(NN/C(=N/S(=O)(=O)c1ccc(Cl)cc1)c1ccccc1)c1cccc(Cl)c1,-124*
CCOc1ccc(C2=Nc3ccc(Br)cc3C(c3ccc(N4CCOCC4)cc3)=NN2)cc1,-66*
CC(C)C(=O)Nc1ccc(NC(=O)c2ccccc2Cl)nc1,-115*
O=C1NCCc2c1[nH]c1ccc([N+](=O)[O-])cc21,70
Cc1cccc2sc(NC(=O)c3ccc(OCC4CCCO4)cc3)nc12 (stereo unspecified),-144*
CC(C)c1ccc(-c2nc3ccccc3s2)cc1,98
C=CCn1c(SCC(=O)Nc2ccc(F)cc2F)nnc1-c1cnccn1,-107*
O=C(Nc1ccc(C2CC2(Cl)Cl)cc1)c1ccccc1Br (stereo unspecified),-73*

# Assay outcomes: PubChem BioAssay, Broad Institute
